In test [1] the test system is XIP peptide (Xip251-270) binding. In words: small-molecule binders of XIP peptide, primary screen, biochemical, small-molecule microarray, fluorescence 635/667 nm, 0.1 µg/mL protein (AID 1182). Particulars: fluorescent protein binding, 635 nm, higher = more signal, called active from +8 up or from −8 down.
For a further test, the system named is XIP peptide (Xip251-270). In words: small-molecule binders of XIP peptide, primary screen, biochemical, small-molecule microarray, fluorescence 635/667 nm, 0.5 µg/mL protein (AID 1183). The settings on record: small-molecule microarray binding, fluorescence 635 nm; higher = more signal.
Test [2] in a line: Plasmodium falciparum growth inhibition, primary screen, strain 3D7, DAPI fluorescence, 100 nL (AID 1184).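 Note: parasites grown inside human red blood cells in medium with human serum.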 Particulars: P. falciparum 3D7 growth, 3 d, higher = more signal.
Test [3] has as its target Homeobox protein Hox-A13 (Mus musculus) (UniProt Q62424). In words: inhibitors of HoxA13-DNA binding, primary screen, biochemical, fluorescence polarization, labeled oligonucleotide (AID 1185). The settings on record: 15 min, higher = more signal, called active from +8 up or from −8 down.
Test [4] in a line: inhibitors of hydroxyurea-induced Chk1 phosphorylation, primary screen, imaging, HeLa, phospho-Chk1 antibody, percent positive cells (AID 1186). Particulars: hydroxyurea-induced phospho-Chk1 immunofluorescence imaging, higher = more signal.
The nature of test [5]: inhibitors of hydroxyurea-induced Chk1 phosphorylation, primary screen, imaging, HeLa, phospho-Chk1 nuclear intensity (AID 1187). The settings on record: hydroxyurea-induced phospho-Chk1 immunofluorescence imaging, higher = more signal.

Among the data in PubChem BioAssay are composite z-score and z-score values, retold here.

Calls of active or inactive are those of the source. Unless noted, the rule behind the calls is not given here.

Sequence of Homeobox protein Hox-A13 (Mus musculus) (Q62424 whole entry, looked up): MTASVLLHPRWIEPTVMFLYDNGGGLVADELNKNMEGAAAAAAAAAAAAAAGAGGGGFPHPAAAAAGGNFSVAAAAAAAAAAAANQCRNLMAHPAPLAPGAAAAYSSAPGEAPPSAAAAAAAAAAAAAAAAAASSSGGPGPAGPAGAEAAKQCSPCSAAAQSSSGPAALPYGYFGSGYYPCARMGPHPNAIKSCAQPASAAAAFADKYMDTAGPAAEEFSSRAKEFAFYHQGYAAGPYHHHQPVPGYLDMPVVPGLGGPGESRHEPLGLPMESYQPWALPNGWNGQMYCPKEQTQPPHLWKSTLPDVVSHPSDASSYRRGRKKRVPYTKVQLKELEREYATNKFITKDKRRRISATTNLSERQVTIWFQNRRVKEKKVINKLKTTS

Turning to `C=CCN1Cc2ccccc2C[C@@]2(COC(c3ccc(OCCCO)cc3)=N2)C1=O`, the results for the composite z-score (in test [1]; in the test on XIP peptide (Xip251-270)) were 0.415 (inactive) and 0.793, respectively. Moreover, the z-score in test [2] is -1.85; in test [3], -3.96 (inactive); in test [4], -0.221 (inactive); in test [5], -0.208 (inactive).

For `COc1cc(NN2C(C(O)c3ccccc3)C=CC3C(=O)N(c4ccccc4)C(=O)C32)cc(OC)c1OC` (configuration not stated), the figures for the composite z-score (in test [1]; in the test on XIP peptide (Xip251-270)) were 0.396 (inactive) and 0.774, respectively. The z-score is -0.634 in test [2], -4.58 (inactive) in test [3], 0.124 (inactive) in test [4] and -0.0995 (inactive) in test [5].

As for `CO[C@H]1O[C@H](CO)[C@@H](OC(=O)Nc2ccc3c(c2)OCO3)[C@H](OC(=O)Nc2ccc3c(c2)OCO3)[C@H]1OC(=O)Nc1ccc2c(c1)OCO2`, the composite z-score in test [1] is 2.3 (inactive); in the test with XIP peptide (Xip251-270), 0.842. Besides, the z-score in test [2] was -2.1; in test [3], -4.78 (inactive); in test [4], -0.134 (inactive); in test [5] it was 0.245 (inactive).

In the case of `CC(C)(C)OC(=O)CC[C@@]1(C(N)=O)N=C(c2ccc(OCCCO)cc2)O[C@@H]1c1ccccc1N=[N+]=[N-]`, the composite z-score in test [1] is 0.0344 (inactive); in the test on XIP peptide (Xip251-270), 0.839. In addition, the z-score in test [2] is -0.338; in test [3], -6.23 (inactive); in test [4], -0.244 (inactive); in test [5] it was -0.0977 (inactive).

Consider `C=CC[C@@]1(C(=O)NCc2ccccc2)N=C(c2ccc(OCCCO)cc2)O[C@@H]1c1ccccc1CN=[N+]=[N-]`, for which the figures for the composite z-score (in test [1]; with XIP peptide (Xip251-270)) were -0.0368 (inactive) and 0.496, respectively. Besides, the z-score is -2.28 in test [2], -10.5 (active) in test [3], 0.168 (inactive) in test [4] and 0.43 (inactive) in test [5].

Take `C=CCOC(=O)[C@@H]1[C@H]2C(=O)O[C@H](c3ccccc3)[C@H](c3ccccc3)N2[C@H](c2ccc(OCCOC(=O)[C@H]3C[C@H]4C(=O)N[C@@H](CC(C)C)C(=O)N4[C@H]3c3cccc(OCCO)c3)cc2)[C@@]12C(=O)Nc1ccc(I)cc12`: the composite z-score in test [1] was 0.559 (inactive); in the test on XIP peptide (Xip251-270), 0.824. The z-score is -1.68 in test [2], 2.41 (inactive) in test [3], 0.537 (inactive) in test [4] and 0.273 (inactive) in test [5].

On to `CCCC[C@@H]1C[C@H]1[C@@H](NC(=O)c1ccccc1)c1ccccc1`, for which the composite z-score in test [1] was -0.33 (inactive); in the test with XIP peptide (Xip251-270) it was -0.302. Besides, the z-score in test [2] is 0.328; in test [3] it was -1.46 (inactive); in test [4], 0.072 (inactive); in test [5], -0.0583 (inactive).

On to `CN(C)CCCC[C@@H]1NC(=O)[C@@H]2C[C@H](C(=O)NCCCCCN)[C@H](c3ccc(O)cc3)N2C1=O`, for which the composite z-score was 0.633 (inactive) in test [1] and 0.433 in the test with XIP peptide (Xip251-270). The z-score was 0.336 in test [2], -1.21 (inactive) in test [3], -0.538 (inactive) in test [4] and -0.472 (inactive) in test [5].

As to `COCCCNC(=O)[C@@]1(Cc2ccccc2I)c2ccccc2C(=O)N(Cc2ccccc2)[C@H]1c1ccc(CO)cc1`, the composite z-score was 0.433 (inactive) in test [1] and 0.736 in the test with XIP peptide (Xip251-270). In addition, the z-score was -1.04 in test [2], -4.39 (inactive) in test [3], -0.0143 (inactive) in test [4] and 0.371 (inactive) in test [5].

With `C=C(C)[C@@H]1CC=C(C(O)C2C=CC3C(=O)N(Cc4ccccc4)C(=O)C3N2n2cnnc2)CC1` (some centres not stated), the composite z-score in test [1] was -0.137 (inactive); in the test with XIP peptide (Xip251-270), 0.3. For the same compound, the z-score in test [2] is -1.03; in test [3] it was -1.35 (inactive); in test [4] it was -0.0789 (inactive); in test [5], 0.265 (inactive).

As for `[N-]=[N+]=NCc1ccccc1[C@@H]1OC(c2ccc(OCCCO)cc2)=N[C@]1(Cc1ccccc1N=[N+]=[N-])C(N)=O`, the composite z-score was 0.411 (inactive) in test [1] and 0.785 in the test on XIP peptide (Xip251-270). The z-score in test [2] was -1.63; in test [3] it was -3.75 (inactive); in test [4], 0.135 (inactive); in test [5], 0.278 (inactive).

`O=S(=O)(NCCCO)c1ccc(Br)cc1`: the composite z-score in test [1] was -0.2 (inactive); in the test with XIP peptide (Xip251-270) it was 0.0425. Moreover, the z-score in test [2] was 0.327; in test [3], 0.533 (inactive); in test [4], -0.868 (inactive); in test [5], -0.953 (inactive).

Regarding `C=CCC(OC(C)=O)[C@@H]1[C@@H](N(Cc2cc3ccccc3o2)C(=O)c2ccc(-c3ccccc3)cc2)c2cc(OCCCO)ccc2N1C(=O)Cc1ccc2ccccc2c1` (some centres not stated), the composite z-score is -0.317 (inactive) in test [1] and -0.269 in the test on XIP peptide (Xip251-270). Besides, the z-score in test [2] was -0.835; in test [3], -0.738 (inactive); in test [4], 0.485 (inactive); in test [5] it was 0.467 (inactive).

In the case of `C=C[C@H](C)[C@H](OC(=O)Nc1ccc(OC)cc1)c1ccc(O)c2ccccc12`, the composite z-score was 0.79 (inactive) in test [1] and -0.147 with XIP peptide (Xip251-270). Besides, the z-score in test [2] is -0.767; in test [3], -4.27 (inactive); in test [4], -0.33 (inactive); in test [5], -0.382 (inactive).

Turning to `CC(C)NC(=O)[C@@]1(c2ccc([N+](=O)[O-])cc2)CC(=O)N(C(C)C)[C@@H]1c1ccc(CO)cc1`, the composite z-score in test [1] is 0.508 (inactive); with XIP peptide (Xip251-270), 0.316. Further, the z-score in test [2] was 0.468; in test [3], -2 (inactive); in test [4], -0.403 (inactive); in test [5], -0.102 (inactive).

Regarding `CC(C)C[C@@H]1NC(=O)[C@@H]2C[C@H](C(=O)NCCCCN(C)C)[C@H](c3ccc(O)cc3)N2C1=O`, the values for the composite z-score (in test [1]; in the test on XIP peptide (Xip251-270)) were -0.0862 (inactive) and 0.937, respectively. Moreover, the z-score in test [2] was -0.06; in test [3], -1.49 (inactive); in test [4], 0.326 (inactive); in test [5], 0.219 (inactive).

As to `COCCOC(=O)N1C(=O)[C@@]2(c3cc(C#CC4=CCCCC4)ccc31)[C@H](C(=O)N1CCN(c3ncccn3)CC1)[C@H]1C(=O)O[C@H](c3ccccc3)[C@H](c3ccccc3)N1[C@@H]2c1ccc(OCCO)cc1`, the composite z-score in test [1] is 0.499 (inactive); in the test on XIP peptide (Xip251-270), 0.463. In addition, the z-score in test [2] was -2.08; in test [3], 1.96 (inactive); in test [4], 0.0924 (inactive); in test [5], 0.501 (inactive).

Consider `CC(C)NC(=O)[C@@H]1c2ccccc2C(=O)N(C2CCCCC2)[C@H]1c1ccc(CO)cc1`, for which the values for the composite z-score (in test [1]; in the test with XIP peptide (Xip251-270)) were 0.457 (inactive) and 0.254, respectively. Further, the z-score in test [2] is -0.361; in test [3], -2.65 (inactive); in test [4], -0.0625 (inactive); in test [5], -0.237 (inactive).

Take `C=CCC(OC(C)=O)[C@@H]1[C@@H](N(Cc2ccc(-c3cccc(C(F)(F)F)c3)o2)C(=O)Cc2ccc(OC)cc2)c2cc(OCCCO)ccc2N1C(=O)Cc1ccc(OC)cc1` (some centres not stated): the composite z-score in test [1] is -0.343 (inactive); in the test with XIP peptide (Xip251-270) it was 0.278. Besides, the z-score in test [2] was -2.23; in test [3], -3.42 (inactive); in test [4], -0.186 (inactive); in test [5], -0.0407 (inactive).

Regarding `[N-]=[N+]=Nc1ccccc1C[C@]1(C(=O)N2CCCCC2)N=C(c2ccc(OCCCO)cc2)O[C@H]1c1ccccc1N=[N+]=[N-]`, the values for the composite z-score (in test [1]; in the test with XIP peptide (Xip251-270)) were 1.01 (inactive) and 0.659, respectively. Also, the z-score in test [2] was -2.34; in test [3] it was -1.63 (inactive); in test [4], -0.0268 (inactive); in test [5], 0.205 (inactive).

In the case of `Cc1ccc(S[C@]2(C(=O)NCC(C)C)CC(=O)N(Cc3ccccc3)[C@@H]2c2ccc(CO)cc2)cc1`, the composite z-score in test [1] is 1.34 (inactive); in the test on XIP peptide (Xip251-270) it was 0.404. The z-score is -0.894 in test [2], -2.95 (inactive) in test [3], 0.306 (inactive) in test [4] and -0.141 (inactive) in test [5].

Regarding `O=C(NCC(O)CO)[C@@]1(Cc2ccccc2)COC(c2ccc(OCCCO)cc2)=N1` (some centres not stated), the composite z-score is -0.0623 (inactive) in test [1] and 0.464 in the test on XIP peptide (Xip251-270). Besides, the z-score was 0.945 in test [2], -5.97 (inactive) in test [3], -0.036 (inactive) in test [4] and 0.238 (inactive) in test [5].
